Data taken from PubChem BioAssay (EPA / NIEHS).
Active and inactive are the calls of the source. How the source made its calls: active means hit-call score of the fitted dose curve at least 0.9, where 1 is the maximum; inactive means score below 0.9.

What was measured:
[1] = APR_HepG2_NuclearSize_72hr: Apredica 72-hour HepG2 Assay for Nuclear Size (AID 2282925); conditions: high-content imaging, actives raise or lower the signal
Procedure, shortened: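 Nuclear size was read by high-content imaging of Hoechst 33342 stain after formaldehyde fixation. Compounds ran 72 h on HepG2 at 0.39 to 200 uM, with final DMSO 0.5% v/v. Curves fitted both directions relative to DMSO control.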

[2] = ATG_CRE_CIS: Attagene CIS-FACTORIAL HepG2 Assay for human cAMP Responsive Element (CRE) binding protein 3 (AID 2282926); conditions: HepG2 CRE cis-reporter, Attagene multiplexed mRNA; actives raise or lower the signal
Procedure, shortened: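 Readout: fluorescently labelled reporter transcripts resolved by capillary electrophoresis after RT-PCR, taken 24 h post-dosing in transfected HepG2. Endogenous transcription factor activity drives each cis-element reporter; gain or loss of signal fitted relative to DMSO control.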

[3] = target: CCAAT/enhancer-binding protein beta (Homo sapiens) (UniProt P17676); assay: ATG_C_EBP_CIS: Attagene CIS-FACTORIAL HepG2 Assay for human CCAAT/Enhancer Binding Protein (C/EBP) beta (AID 2282927); conditions: HepG2 Attagene cis-factorial transcription factor reporter; actives raise or lower the signal
CCAAT/enhancer-binding protein beta (Homo sapiens), sequence (P17676 whole entry, looked up): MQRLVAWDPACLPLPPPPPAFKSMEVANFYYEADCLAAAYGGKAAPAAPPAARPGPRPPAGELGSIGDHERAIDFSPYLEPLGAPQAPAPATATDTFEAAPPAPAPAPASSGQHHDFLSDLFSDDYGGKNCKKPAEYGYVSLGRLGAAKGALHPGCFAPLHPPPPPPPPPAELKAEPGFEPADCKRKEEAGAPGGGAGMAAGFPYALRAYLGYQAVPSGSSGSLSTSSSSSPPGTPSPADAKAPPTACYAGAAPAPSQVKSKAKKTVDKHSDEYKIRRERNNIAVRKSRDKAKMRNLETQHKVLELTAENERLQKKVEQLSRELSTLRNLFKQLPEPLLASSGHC
Procedure, shortened: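 Endogenous transcription factor activity in human liver HepG2 cells is inferred from induction of a CEBPB-linked reporter mRNA. Exposure lasts 24 h; activity is fitted in both directions relative to DMSO.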

[4] = ATG_CMV_CIS: Attagene CIS-FACTORIAL HepG2 Assay for human CMV (Internal Marker) (AID 2282928); conditions: HepG2 CMV promoter reporter, transcription factor profiling; actives raise or lower the signal;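 further: endpoint acts as a background internal control marker rather than a target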
Procedure, shortened: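 Reporter transcripts from transfected HepG2 cells are isolated after 24 h of chemical dosing, reverse-transcribed and amplified. Fragments labeled with 6-FAM are cut with HpaI and quantified by capillary electrophoresis; DMSO defines baseline.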

[5] = ATG_DR4_LXR_CIS: Attagene CIS-FACTORIAL HepG2 Assay for human Liver X Receptor (LXR), DR4 submotif (AID 2282929); conditions: HepG2 Attagene DR4 cis-reporter, mRNA transcription; actives raise or lower the signal
Procedure, shortened: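 The endpoint is DR4-element-driven reporter transcripts after 24 h chemical exposure of transfected HepG2 cells. These were measured via RT-PCR and capillary electrophoresis, and gain or loss of signal was fitted relative to DMSO controls.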

[6] = target: Aryl hydrocarbon receptor (Homo sapiens) (UniProt P35869); assay: ATG_Ahr_CIS: Attagene CIS-FACTORIAL HepG2 Assay for human Aryl Hydrocarbon Receptor (Ahr) (AID 2282930); conditions: HepG2 AhR cis-factorial reporter transcription; actives raise or lower the signal
Aryl hydrocarbon receptor (Homo sapiens), sequence (P35869 whole entry, looked up): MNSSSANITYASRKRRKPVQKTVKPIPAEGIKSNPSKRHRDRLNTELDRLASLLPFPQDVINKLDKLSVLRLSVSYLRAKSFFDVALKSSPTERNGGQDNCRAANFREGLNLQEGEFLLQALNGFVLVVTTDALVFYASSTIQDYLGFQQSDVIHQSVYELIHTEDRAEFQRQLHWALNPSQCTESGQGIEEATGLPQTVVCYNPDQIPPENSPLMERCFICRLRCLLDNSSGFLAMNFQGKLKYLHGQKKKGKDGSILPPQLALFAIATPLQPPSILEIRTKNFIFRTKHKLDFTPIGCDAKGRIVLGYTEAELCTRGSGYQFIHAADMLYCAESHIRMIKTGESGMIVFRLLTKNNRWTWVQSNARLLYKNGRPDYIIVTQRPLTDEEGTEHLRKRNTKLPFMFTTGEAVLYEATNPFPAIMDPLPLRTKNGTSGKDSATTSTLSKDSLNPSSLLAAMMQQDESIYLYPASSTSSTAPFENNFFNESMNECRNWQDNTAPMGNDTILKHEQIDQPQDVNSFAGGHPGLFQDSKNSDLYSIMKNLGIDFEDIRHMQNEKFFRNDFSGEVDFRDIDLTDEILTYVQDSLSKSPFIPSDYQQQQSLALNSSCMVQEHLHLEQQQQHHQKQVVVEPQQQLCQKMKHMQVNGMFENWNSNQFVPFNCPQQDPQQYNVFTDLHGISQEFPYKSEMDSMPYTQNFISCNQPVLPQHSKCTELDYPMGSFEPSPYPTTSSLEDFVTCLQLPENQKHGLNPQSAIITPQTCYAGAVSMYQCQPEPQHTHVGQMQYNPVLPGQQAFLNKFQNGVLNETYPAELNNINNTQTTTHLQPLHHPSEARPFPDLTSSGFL
Procedure, shortened: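 Transient MRTU transfection of HepG2 → 24 h compound exposure → total RNA, oligo(dT) RT → PCR, 6-FAM extension, HpaI cut → CE fluorescence. DMSO = baseline; bidirectional curve fit.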

[7] = ATG_AP_1_CIS: Attagene CIS-FACTORIAL HepG2 Assay for human Activator Protein 1 (AP-1) (AID 2282931); conditions: HepG2 Attagene cis-factorial AP-1 reporter mRNA; actives raise or lower the signal
Procedure, shortened: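 Readout is reporter transcript level from endogenous transcription factor activity, quantified by RT-PCR with fluorescent primer extension and capillary electrophoresis. Transiently transfected HepG2 cells, 24 h exposure. Curves fitted both directions versus DMSO.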

[8] = ATG_AP_2_CIS: Attagene CIS-FACTORIAL HepG2 Assay for human Activator Protein 2 (AP-2) (AID 2282932); conditions: HepG2 AP-2 cis-reporter, Attagene transcription factor profiling; actives raise or lower the signal
Procedure, shortened: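 Transiently transfected HepG2 cells are exposed to chemical for 24 h. Reporter transcripts are then measured as fluorescence following RT-PCR and capillary separation, and gain- or loss-of-signal is fitted relative to DMSO.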

[9] = ATG_BRE_CIS: Attagene CIS-FACTORIAL HepG2 Assay for human Bone Morphogenetic Protein (BMP) Response Element (BRE) (AID 2282933); conditions: HepG2 BMP response element reporter, Attagene transcription factor profiling; actives raise or lower the signal
Procedure, shortened: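 A HepG2 multiplex reporter system measured inducible reporter mRNA 24 h post-dosing. Detection: RT-PCR, 6-FAM primer extension, HpaI digestion, capillary electrophoresis. Activity fitted bidirectionally relative to DMSO.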

[10] = target: Retinoic acid receptor alpha (Homo sapiens) (UniProt P10276); assay: ATG_DR5_RAR_CIS: Attagene CIS-FACTORIAL HepG2 Assay for human Retinoic Acid Receptor Alpha (RARE), DR5 submotif (AID 2282934); conditions: HepG2 Attagene cis-factorial RARE DR5 reporter, mRNA; actives raise or lower the signal;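 on AC50: reporter responds to endogenous RAR alpha beta and gamma in HepG2 not RARA alone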
Retinoic acid receptor alpha (Homo sapiens), sequence (P10276 whole entry, looked up): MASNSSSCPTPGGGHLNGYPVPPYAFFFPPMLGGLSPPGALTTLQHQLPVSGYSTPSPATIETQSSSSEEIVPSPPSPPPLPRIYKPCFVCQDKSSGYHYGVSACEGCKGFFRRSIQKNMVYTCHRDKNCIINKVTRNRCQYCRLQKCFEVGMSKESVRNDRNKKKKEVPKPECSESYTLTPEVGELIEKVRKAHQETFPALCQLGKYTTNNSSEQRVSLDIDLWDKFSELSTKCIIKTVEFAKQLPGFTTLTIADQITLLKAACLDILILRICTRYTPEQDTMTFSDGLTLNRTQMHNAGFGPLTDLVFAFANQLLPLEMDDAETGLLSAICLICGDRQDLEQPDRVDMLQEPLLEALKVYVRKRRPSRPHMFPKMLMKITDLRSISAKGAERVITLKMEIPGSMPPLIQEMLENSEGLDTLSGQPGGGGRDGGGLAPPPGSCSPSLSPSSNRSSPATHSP
Procedure, shortened: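 Transient MRTU transfection of HepG2; 24 h compound treatment; TriZol RNA, oligo(dT) RT, PCR, FAM labelling, capillary electrophoresis. Bidirectional fit vs DMSO. Endogenous TF activity at DR5 RARE.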

Measured: AC50

O=[N+]([O-])c1ccccc1
inactive: all assays above

CCOP(=S)(Oc1ccc([N+](=O)[O-])cc1)c1ccccc1 (stereo not given)
active: [5] 28.4 µM | [7] 22.1 µM
not listed: [9]
inactive: all other assays above

CC(Cc1ccc(OCC(=O)O)cc1)NCC(O)c1csc(C(F)(F)F)n1 (stereo not given)
not listed: [5] | [9] | [10]
inactive: all other assays above

CSC(C)(C)C=NO
not listed: [4] | [10]
inactive: all other assays above

CCOC(=O)c1ccccc1C(=O)OCC
not listed: [5] | [6]
inactive: all other assays above

CCN(CC)c1ccccc1
not listed: [4] | [5] | [10]
inactive: all other assays above

O=P1(N(CCCl)CCCl)NCCCO1 (stereo not given)
not listed: [9] | [10]
inactive: all other assays above

CCC1(c2ccccc2)C(=O)N=C(O)NC1=O (stereo not given)
not listed: [9] | [10]
inactive: all other assays above

O=[N+]([O-])c1ccc(Cl)c(Cl)c1
inactive: all assays above

c1ccc(OP(Oc2ccccc2)Oc2ccccc2)cc1
not listed: [5] | [9] | [10]
inactive: all other assays above

CCCCCCCc1ccc(O)cc1
not listed: [5]
inactive: all other assays above

CN(C)C(=O)Cl
not listed: [4] | [9]
inactive: all other assays above

CCCCN(CCCC)SN(C)C(=O)Oc1cccc2c1OC(C)(C)C2
active: [5] 100 µM
not listed: [4] | [10]
inactive: all other assays above

Cc1cccc(N)c1
not listed: [4] | [9] | [10]
inactive: all other assays above

CC(Cl)(Cl)C(=O)O
not listed: [9] | [10]
inactive: all other assays above

CCCCc1ccccc1
not listed: [4] | [10]
inactive: all other assays above

ClC1=C(Cl)C2(Cl)C3C(Cl)C(Cl)CC3C1(Cl)C2(Cl)Cl (stereo not given)
active: [4] 48.8 µM | [5] 18.1 µM | [7] 48.1 µM | [10] 1.27 µM
not listed: [6]
inactive: all other assays above

Nc1ccc(Cl)cc1
not listed: [9] | [10]
inactive: all other assays above

c1cc2c3c(cccc3c1)CC2
not listed: [4]
inactive: all other assays above

Cc1ccc(N)cc1N
active: [6] 5.24 µM
not listed: [4] | [9] | [10]
inactive: all other assays above

Nc1ccc2ccccc2c1
active: [6] 7.38 µM
inactive: all other assays above

CCOS(=O)(=O)OCC
not listed: [9] | [10]
inactive: all other assays above

ClC(Cl)(Cl)c1ccccc1
not listed: [5] | [9] | [10]
inactive: all other assays above

CCCCN(CCCC)N=O
not listed: [9] | [10]
inactive: all other assays above

c1ccc2c(c1)Nc1ccccc1S2
active: [9] 41.7 µM
not listed: [4] | [6]
inactive: all other assays above

Nc1cc2c3c(c1)C(c1ccccc1)=N[C@@H](NC(=O)c1cccnc1)C(=O)N3CC2
active: [3] 40.6 µM | [8] 145 µM
not listed: [10]
inactive: all other assays above

Cc1ccc([N+](=O)[O-])cc1C
inactive: all assays above

CCCN(CCC)c1c([N+](=O)[O-])cc(C(C)C)cc1[N+](=O)[O-]
active: [4] 56.2 µM | [7] 130 µM
not listed: [5]
inactive: all other assays above

CCOP(=S)(OCC)SCSCC
not listed: [10]
inactive: all other assays above

COCCOCCO
not listed: [9]
inactive: all other assays above

c1nc[nH]n1
not listed: [5] | [9] | [10]
inactive: all other assays above

CC(C)(C)OOC(C)(C)C
not listed: [4] | [5] | [10]
inactive: all other assays above

O=C(O)C(Cl)Cl
not listed: [5] | [10]
inactive: all other assays above

O=P(Oc1ccccc1)(Oc1ccccc1)Oc1ccccc1
active: [5] 13.5 µM | [7] 52.6 µM | [9] 54 µM
not listed: [4] | [10]
inactive: all other assays above

[N-]=[N+]=[N-]
not listed: [6] | [9] | [10]
inactive: all other assays above

OCC1CO1 (stereo not given)
not listed: [4] | [10]
inactive: all other assays above

CCNc1nc(Cl)nc(NC(C)(C)C)n1
not listed: [5]
inactive: all other assays above

O=C(O)C1C(C(=O)O)C2(Cl)C(Cl)=C(Cl)C1(Cl)C2(Cl)Cl (stereo not given)
not listed: [5] | [10]
inactive: all other assays above

CCOc1ccc(C(C)(C)COCc2cccc(Oc3ccccc3)c2)cc1
not listed: [5] | [10]
inactive: all other assays above

Nc1ccc([N+](=O)[O-])cc1Cl
not listed: [1]
inactive: all other assays above

CC(C)CBr
not listed: [1] | [9]
inactive: all other assays above

N#C/C=C/c1ccccc1
not listed: [1] | [9]
inactive: all other assays above

O=P(OCC(Br)CBr)(OCC(Br)CBr)OCC(Br)CBr (stereo not given)
inactive: [2] | [3] | [4] | [10]
active: [5] 8.35 µM | [6] 19.5 µM | [7] 53.9 µM | [8] 40.1 µM

CC(C)(C)c1ccccc1OP(=O)(Oc1ccccc1)Oc1ccccc1
inactive: [2] | [6] | [8] | [10]
active: [3] 14.8 µM | [4] 100 µM | [5] 27.1 µM | [7] 116 µM

CCC(C)(C)c1ccc(O)cc1
active: [7] 49.5 µM
not listed: [4] | [5] | [10]
inactive: all other assays above

CCN(CC)C1CCCCC1
not listed: [1] | [9]
inactive: all other assays above

CC(=O)c1ccc(-c2ccccc2)cc1
active: [6] 56.5 µM
not listed: [1]
inactive: all other assays above

Cc1ccc2c(c1N)C(=O)c1ccccc1C2=O
active: [6] 4.15 µM | [7] 150 µM
not listed: [1]
inactive: all other assays above

CO/N=C(/C(=O)OC)c1ccccc1COc1ccccc1C
active: [4] 23.2 µM | [6] 22.9 µM | [7] 8.54 µM | [10] 5.62 µM
inactive: [2] | [3] | [5] | [8]

CCCCC(CC)COP(=O)(Oc1ccccc1)Oc1ccccc1 (stereo not given)
inactive: [2] | [3] | [8] | [10]
active: [4] 35.4 µM | [5] 26.1 µM | [6] 17.8 µM | [7] 29.5 µM | [9] 21.4 µM

COP(N)(=S)OC
not listed: [1]
inactive: all other assays above

FC(F)(F)C(F)(C(F)(F)F)C(F)(F)C(F)(F)CC1CO1 (stereo not given)
not listed: [1] | [5]
inactive: all other assays above

c1ccc2c(c1)sc1ccccc12
not listed: [1]
inactive: all other assays above

CCCCN(CC)C(=O)SCCC
not listed: [1]
inactive: all other assays above

Cc1c([N+](=O)[O-])cc2c(c1[N+](=O)[O-])C(C)(C)CC2(C)C
active: [4] 100 µM | [9] 100 µM | [10] 2.78 µM
not listed: [1]
inactive: all other assays above

O=C(O)CF
inactive: [2] | [3] | [4] | [6] | [7] | [8]

CCOP(=O)(O)C(N)=O
not listed: [1]
inactive: all other assays above
